Experimental data from PubChem BioAssay.
The other results are listed elsewhere or left out. Activity calls are given as the source filed them. Unless noted, no stated cut-off is given here; in the data, active means activation above about 22%; inactive means the rest.

How the values were obtained:
[1] = target: Peroxisome proliferator-activated receptor gamma (Homo sapiens) (UniProt P37231); test: agonists of PPARgamma SRC-2 coactivator recruitment, confirmation, biochemical, HTS (AID 1297); settings: biochemical SRC-2 recruitment by PPARgamma; at 8 µM; stronger effect = higher value;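 further: 0% = vehicle alone and 100% = reference agonist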
[2] = target: Peroxisome proliferator-activated receptor gamma (Homo sapiens) (UniProt P37231); test: PPARgamma agonists recruiting SRC-1 coactivator, confirmation, biochemical (AID 1300; in the data active means activation above about 20%;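 further: 0% = vehicle wells and 100% = reference agonist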); settings: PPARgamma–SRC-1 coactivator recruitment biochemical assay; at 8 µM; stronger effect = higher value
[3] = target: Peroxisome proliferator-activated receptor gamma (Homo sapiens) + Nuclear receptor coactivator 3 (Homo sapiens) (UniProt P37231+Q9Y6Q9); test: PPARgamma-driven SRC-3 coactivator recruitment agonists, confirmation, biochemical (AID 1301; in the data active means activation above about 24%;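 further: 0% = vehicle wells and 100% = reference agonist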); settings: biochemical PPARgamma-SRC-3 coactivator recruitment, agonist mode; at 8 µM; stronger effect = higher value
[4] = target: Sphingosine 1-phosphate receptor 4 (Homo sapiens) (UniProt O95977); test: S1P4 receptor antagonists, human, confirmation, cell-based (AID 1524; in the data active means inhibition above about 30%); settings: S1P4-expressing cell line, antagonist mode, reporter read-out; at 4.98 µM; stronger effect = higher value
[5] = target: Neuropeptide Y receptor type 2 (Homo sapiens) (UniProt P49146); test: NPY-Y2 potentiators or agonists, confirmation, cell-based (AID 1539; in the data active means activation above about 33%); settings: cell-based NPY-Y2 potentiator/agonist assay; at 3.6 µM; stronger effect = higher value
[6] = target: Sphingosine 1-phosphate receptor 1 (Homo sapiens) (UniProt P21453); test: S1P1 receptor antagonists, human, counter-screen for S1P4 antagonist project, cell-based (AID 1564; in the data active means inhibition above about 40%;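 further: receptor stimulated with S1P near its EC80; 0% = agonist stimulated wells and 100% = vehicle only wells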); settings: cell-based S1P1 antagonist counterscreen, at 4.98 µM, stronger effect = higher value
[7] = target: Neuropeptide Y receptor type 1 (Homo sapiens) (UniProt P25929); test: NPY-Y1 potentiators or agonists, counter-screen for NPY-Y2 potentiator project, cell-based, fluorescence (AID 1651; in the data active means activation above about 45%;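 further: cells stimulated with submaximal NPY then isoproterenol with phosphodiesterase inhibitor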); settings: Y1 HEK293-CNG cells, membrane potential fluorescence; at 3.6 µM; stronger effect = higher value
[8] = target: Neuropeptide Y receptor type 1 (Homo sapiens) (UniProt P25929); test: NPY-Y1 direct agonists, selectivity assay for NPY-Y2 potentiator project, cell-based, fluorescence (AID 1702;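 active means activation above the mean of DMSO-only control wells plus 3 SD, cut at about 18% in these data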;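 further: cells stimulated with 1 µM isoproterenol plus the PDE inhibitor Ro 20-1724; 0% = isoproterenol with DMSO and no NPY and 100% = 40 nM NPY; Y1 agonists lower the membrane potential dye signal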); settings: HEK293 Y1-CNGC, membrane potential fluorescence, agonism; at 3.6 µM; stronger effect = higher value
[9] = CNGC cAMP sensor activity inhibitors, counter-screen for NPY-Y2 potentiator project, cell-based, HEK293-CNG parental, membrane potential fluorescence (AID 1703;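 active means inhibition above the control-well mean plus 3 SD of those wells, cut at about 22% in these data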;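 further: 0% = DMSO with isoproterenol and 100% = DMSO without isoproterenol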); settings: isoproterenol cAMP, at 3.6 µM, stronger effect = higher value
[10] = target: Neuropeptide Y receptor type 2 (Homo sapiens) (UniProt P49146); test: NPY-Y2 direct agonists, counter-screen for NPY-Y2 potentiator project, cell-based, fluorescence (AID 1710;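 active means activation above the mean of solvent-only control wells plus 3 SD, cut at about 10% in these data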;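 further: cells stimulated by isoproterenol with no NPY added so direct agonism is tested; 0% = DMSO with isoproterenol alone and 100% = NPY at EC100 plus isoproterenol; agonism lowers probe fluorescence through less cAMP and CNG channel opening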); settings: HEK293 Y2/CNGC cells, membrane potential fluorescence, agonist mode; at 3.6 µM; stronger effect = higher value
[11] = growth loss of phage-infected E. coli expressing H. pylori AddAB, confirmation, AddAB inhibitor project, absorbance, E. coli V3065, T4 phage, triplicate (AID 488942;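 active means mean inhibition above a set limit taken from the earlier primary screen, cut at about 13% in these data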;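 further: higher means less bacterial growth since AddAB block lets phage replicate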); settings: OD, at 11.9 µM, stronger effect = higher value, T4 phage with gene 2 nonsense mutations
[12] = growth loss of RecBCD+ E. coli with mutant T4 phage, counter-screen for AddAB inhibitor project, absorbance, V66 E. coli (AID 488955;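 active means mean inhibition above the mean of solvent-only control wells plus 3 SD, cut at about 4% in these data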;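 further: optical density read after an 18 h incubation at 37 °C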); settings: OD growth, at 11.9 µM, stronger effect = higher value
[13] = bacterial viability inhibition counter-screen, confirmation, counter-screen for AddAB inhibitor project, absorbance (AID 488956; in the data active means inhibition above about 25%); settings: absorbance (AddAB counterscreen), at 11.9 µM, stronger effect = higher value
[14] = target: Nuclear receptor coactivator 3 (Homo sapiens) (UniProt Q9Y6Q9); test: SRC3 coactivator transcriptional activity inhibitors, confirmation, cell-based, luminescence, quadruplicate (AID 588792;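 active means mean inhibition over 43.08%, the solvent-only control mean plus 3 SD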;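 further: 0% = DMSO treated cells and 100% = gossypol at 36 µM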); settings: HEK293 GAL4-SRC3 luciferase reporter, at 3.6 µM, stronger effect = higher value
[15] = test system: transactivating tegument protein VP16 (Human herpesvirus 1), Gal4-VP16 luciferase reporter; test: VP16 transactivation inhibitors, counter-screen for SRC3 inhibitor project, cell-based, luminescence, high throughput (AID 588794; in the data active means inhibition above about 30%); settings: mammalian cells, VP16-driven luciferase reporter luminescence; at 3.6 µM; stronger effect = higher value
[16] = target: Nuclear receptor coactivator 1 (Homo sapiens) (UniProt Q15788); test: SRC1 coactivator transcriptional activity inhibitors, confirmation, cell-based, luminescence, quadruplicate (AID 588820;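 active means mean inhibition above 46.68%, the untreated control wells mean plus 3 SD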;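 further: 0% = DMSO wells and 100% = gossypol 36 µM treated wells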); settings: HEK293 GAL4-SRC1 luciferase reporter, at 3.6 µM, stronger effect = higher value
[17] = VP16 transactivation inhibitors, counter-screen for SRC1 inhibitor project, cell-based, luminescence, high throughput (AID 588824; in the data active means inhibition above about 25%); settings: cell-based VP16 transactivation luciferase luminescence; at 3.6 µM; stronger effect = higher value
[18] = target: Photoreceptor-specific nuclear receptor (Homo sapiens) (UniProt Q9Y5X4); test: NR2E3 agonist confirmation in cells, cell-based, luminescence, CHO-S two-hybrid (AID 624378;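 active means average inhibition above a cutoff equal to the mean inhibition of all tested compounds plus one SD, cut at about 70% in these data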;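 further: 0% = DMSO in NR2E3 cells and 100% = DMSO in cells lacking NR2E3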); settings: CHO-S mammalian two-hybrid NR2E3-NCOR, luciferase luminescence; at 3.98 µM; stronger effect = higher value
[19] = GAL4-VP16 reporter modulators, confirmation, counter-screen for NR2E3 agonist project, cell-based, luminescence, CHO-S, high throughput (AID 624379;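 active means mean inhibition above a cutoff equal to the average over all tested compounds plus one standard deviation, cut at about 70% in these data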;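 further: 0% = DMSO with VP16-transfected cells and 100% = DMSO with cells lacking VP16; higher means less reporter light so more repression of VP16 activity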); settings: CHO-S GAL4-VP16 luciferase reporter, at 3.98 µM, stronger effect = higher value
[20] = StAR promoter reporter inhibitors, counter-screen for LRH-1 inverse agonist project, cell-based, luminescence, high throughput (AID 651611; in the data active means inhibition above about 28%); settings: StAR promoter luciferase reporter counterscreen, at 3.6 µM, stronger effect = higher value
[21] = target: Nuclear receptor subfamily 5 group A member 2 (Homo sapiens) (UniProt O00482); test: LRH-1 (NR5A2) inverse agonists, retest, confirmation, cell-based, luminescence (AID 651613; in the data active means inhibition above about 42%;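 further: HEK293T cells co-transfected with LRH-1 and StAR promoter luciferase reporter; 0% = vehicle wells and 100% = parental cells lacking receptor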); settings: cell-based LRH-1 luciferase reporter, inverse agonism; at 3.6 µM; stronger effect = higher value
[22] = target: Steroidogenic factor 1 (Homo sapiens) (UniProt Q13285); test: SF1 (NR5A1) inverse agonists, counter-screen for LRH-1 inverse agonist project, cell-based, luminescence, high throughput (AID 651614; in the data active means inhibition above about 44%;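 further: cells cotransfected with StAR promoter reporter and SF1 expression vector; 0% = vehicle on cells with receptor and 100% = vehicle on cells lacking receptor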); settings: cell-based SF1 luciferase reporter, at 3.6 µM, stronger effect = higher value
[23] = VP16 transactivation reporter inhibitors, counter-screen for LRH-1 inverse agonist project, cell-based, luminescence, high throughput (AID 651615; in the data active means inhibition above about 33%); settings: Gal4-VP16 luciferase reporter cells, at 3.6 µM, stronger effect = higher value
[24] = growth loss of phage-infected RecBCD+ E. coli, confirmation, RecBCD inhibitor project, absorbance, E. coli V66, T4 gene 2 phage (AID 651982;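 active means mean inhibition over triplicates exceeding the hit threshold derived in the original primary screen, cut at about 11% in these data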); settings: E. coli V66 + T4 2- phage, growth OD; at 11.9 µM; stronger effect = higher value
[25] = E. coli viability inhibition, counter-screen for RecBCD inhibitor project, absorbance, high throughput (AID 651983; in the data active means inhibition above about 20%;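 further: E. coli strain V66 grown with compound alone and no phage infection; 0% = bacteria with DMSO vehicle only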); settings: absorbance (OD) growth, at 11.9 µM, stronger effect = higher value
[26] = growth loss of phage-infected AddAB-carrying E. coli, confirmation, counter-screen for RecBCD inhibitor project, absorbance, E. coli V3065, T4 phage (AID 651984;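 active means mean inhibition above the solvent-only control wells' mean plus 3 SD, cut at about 22% in these data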;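 further: higher means less bacterial growth from phage killing when AddAB is blocked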); settings: E. coli expressing H. pylori AddAB + T4 phage, OD growth; at 11.9 µM; stronger effect = higher value; gene 2 mutant T4, recBCD-deleted host
[27] = Gal4-VP16 luciferase reporter inhibitors, counter-screen for COUP-TFII antagonist project, cell-based, luminescence, HEK293 (AID 687007; in the data active means inhibition above about 13%); settings: at 8.5 µM, stronger effect = higher value
[28] = target: COUP transcription factor 2 (Homo sapiens) (UniProt P24468); test: NR2F2 transcriptional activity inhibitors, confirmation, cell-based, luciferase reporter, HEK293, triplicate (AID 687008;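 active means mean inhibition over three repeats above a set limit taken from the earlier primary screen, cut at about 38% in these data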;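 further: 100% = cells given the luciferase reporter alone without the COUP-TF2 vector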); settings: HEK293 NGFI-A luciferase reporter, luminescence; at 8.5 µM; stronger effect = higher value
[29] = test system: Fam108b (Abhd17b) serine hydrolase [Mus musculus]; test: mouse Fam108b serine hydrolase inhibitors, confirmation, counter-screen for RBBP9 inhibitor project, biochemical, fluorescence polarization, triplicate (AID 1978;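 active means inhibition above a limit from the primary screen, the mean over all compounds plus 3 SD, cut at about 19% in these data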;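 further: 0% = median of active Fam108b wells and 100% = catalytically dead S170A mutant; inhibitors free the probe so polarization falls as inhibition rises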); settings: recombinant Fam108b, FP-Rh probe fluorescence polarization; at 9.51 µM; stronger effect = higher value
[30] = target: Bcl-2-like protein 1 (Homo sapiens) (UniProt Q07817); test: Bcl-xL inhibitors blocking Bim BH3 binding, confirmation, counter-screen for MCL1 inhibitor project, biochemical, fluorescence polarization (AID 2166;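 active means inhibition above a cutoff equal to the mean inhibition of all tested compounds plus 3 SD, cut at about 30% in these data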); settings: GST-Bcl-xL / FITC-Bim BH3 peptide FP binding; at 10.9 µM; stronger effect = higher value
[31] = target: Induced myeloid leukemia cell differentiation protein Mcl-1 (Homo sapiens) (UniProt Q07820); test: inhibitors of MCL1 binding to BIM-BH3, confirmation, biochemical, fluorescence polarization, triplicate (AID 2168;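 active means inhibition above the average of all tested compounds plus 3 SD, cut at about 40% in these data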;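 further: 0% = DMSO wells and 100% = unlabeled Bim-BH3 control peptide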); settings: GST-MCL1 / FITC-Bim-BH3 fluorescence polarization; at 10.9 µM; stronger effect = higher value

Sequence of Peroxisome proliferator-activated receptor gamma (Homo sapiens) + Nuclear receptor coactivator 3 (Homo sapiens) (P37231 whole entry, looked up): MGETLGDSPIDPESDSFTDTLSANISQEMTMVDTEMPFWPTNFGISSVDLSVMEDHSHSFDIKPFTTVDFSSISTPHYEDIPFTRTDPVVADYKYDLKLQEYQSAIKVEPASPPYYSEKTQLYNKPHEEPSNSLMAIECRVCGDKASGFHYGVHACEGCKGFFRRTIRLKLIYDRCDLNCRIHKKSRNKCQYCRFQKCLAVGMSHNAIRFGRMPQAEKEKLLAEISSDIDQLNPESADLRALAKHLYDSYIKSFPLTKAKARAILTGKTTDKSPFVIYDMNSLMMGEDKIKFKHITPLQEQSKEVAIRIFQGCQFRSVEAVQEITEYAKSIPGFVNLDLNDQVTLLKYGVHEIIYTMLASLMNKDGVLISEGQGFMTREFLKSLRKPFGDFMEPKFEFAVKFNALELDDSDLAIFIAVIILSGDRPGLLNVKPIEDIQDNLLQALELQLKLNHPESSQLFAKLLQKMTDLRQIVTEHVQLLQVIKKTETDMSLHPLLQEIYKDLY
Sequence of Peroxisome proliferator-activated receptor gamma (Homo sapiens) + Nuclear receptor coactivator 3 (Homo sapiens) (Q9Y6Q9 whole entry, looked up): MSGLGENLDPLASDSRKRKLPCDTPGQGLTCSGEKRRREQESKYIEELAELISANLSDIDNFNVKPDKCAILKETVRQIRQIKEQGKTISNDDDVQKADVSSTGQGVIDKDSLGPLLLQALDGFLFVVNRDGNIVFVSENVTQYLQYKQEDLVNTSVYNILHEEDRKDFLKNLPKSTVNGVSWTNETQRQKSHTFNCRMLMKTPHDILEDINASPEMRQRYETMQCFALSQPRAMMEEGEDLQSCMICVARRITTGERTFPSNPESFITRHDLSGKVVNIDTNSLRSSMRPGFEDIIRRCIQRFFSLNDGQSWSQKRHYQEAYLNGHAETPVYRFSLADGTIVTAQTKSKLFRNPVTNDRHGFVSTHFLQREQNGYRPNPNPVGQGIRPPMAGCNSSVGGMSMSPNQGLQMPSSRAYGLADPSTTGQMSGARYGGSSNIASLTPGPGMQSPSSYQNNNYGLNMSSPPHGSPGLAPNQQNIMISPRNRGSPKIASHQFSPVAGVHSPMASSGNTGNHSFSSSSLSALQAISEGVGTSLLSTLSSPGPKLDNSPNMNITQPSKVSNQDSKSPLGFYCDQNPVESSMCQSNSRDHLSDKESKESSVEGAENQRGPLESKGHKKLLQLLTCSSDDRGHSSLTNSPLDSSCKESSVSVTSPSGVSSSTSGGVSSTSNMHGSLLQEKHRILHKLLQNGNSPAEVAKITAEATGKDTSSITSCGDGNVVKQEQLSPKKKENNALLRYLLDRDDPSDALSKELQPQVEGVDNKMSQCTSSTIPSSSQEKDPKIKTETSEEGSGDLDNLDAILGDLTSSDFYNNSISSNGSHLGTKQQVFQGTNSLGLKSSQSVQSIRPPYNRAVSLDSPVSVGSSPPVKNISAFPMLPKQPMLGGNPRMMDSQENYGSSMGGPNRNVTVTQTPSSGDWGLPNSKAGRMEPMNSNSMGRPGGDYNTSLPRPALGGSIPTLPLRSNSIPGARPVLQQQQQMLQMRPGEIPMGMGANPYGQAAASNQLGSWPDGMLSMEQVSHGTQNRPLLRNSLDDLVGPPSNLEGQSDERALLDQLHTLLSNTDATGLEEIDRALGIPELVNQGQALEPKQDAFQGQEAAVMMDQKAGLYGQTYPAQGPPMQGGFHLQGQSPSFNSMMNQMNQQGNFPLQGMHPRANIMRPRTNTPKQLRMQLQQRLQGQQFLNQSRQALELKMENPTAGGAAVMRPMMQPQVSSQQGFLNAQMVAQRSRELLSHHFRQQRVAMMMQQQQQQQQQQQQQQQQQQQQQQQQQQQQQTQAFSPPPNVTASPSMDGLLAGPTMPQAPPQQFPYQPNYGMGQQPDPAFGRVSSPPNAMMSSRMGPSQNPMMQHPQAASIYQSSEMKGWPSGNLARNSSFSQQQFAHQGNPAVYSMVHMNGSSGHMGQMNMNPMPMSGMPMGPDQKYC
Sequence of Peroxisome proliferator-activated receptor gamma (Homo sapiens) (P37231 whole entry, looked up): as the sequence (P37231 whole entry, looked up) above
Sequence of Neuropeptide Y receptor type 2 (Homo sapiens) (P49146 whole entry, looked up): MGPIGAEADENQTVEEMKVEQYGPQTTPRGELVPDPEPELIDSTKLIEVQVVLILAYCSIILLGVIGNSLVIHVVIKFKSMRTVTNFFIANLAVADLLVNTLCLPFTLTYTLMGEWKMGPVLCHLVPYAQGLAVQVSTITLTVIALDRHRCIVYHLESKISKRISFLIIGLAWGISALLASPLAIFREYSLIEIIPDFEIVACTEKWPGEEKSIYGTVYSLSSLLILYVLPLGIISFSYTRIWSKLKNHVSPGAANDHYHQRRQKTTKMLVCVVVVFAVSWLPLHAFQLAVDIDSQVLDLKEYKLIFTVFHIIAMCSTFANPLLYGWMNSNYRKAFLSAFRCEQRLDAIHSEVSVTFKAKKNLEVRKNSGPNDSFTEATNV
Sequence of Neuropeptide Y receptor type 1 (Homo sapiens) (P25929 whole entry, looked up): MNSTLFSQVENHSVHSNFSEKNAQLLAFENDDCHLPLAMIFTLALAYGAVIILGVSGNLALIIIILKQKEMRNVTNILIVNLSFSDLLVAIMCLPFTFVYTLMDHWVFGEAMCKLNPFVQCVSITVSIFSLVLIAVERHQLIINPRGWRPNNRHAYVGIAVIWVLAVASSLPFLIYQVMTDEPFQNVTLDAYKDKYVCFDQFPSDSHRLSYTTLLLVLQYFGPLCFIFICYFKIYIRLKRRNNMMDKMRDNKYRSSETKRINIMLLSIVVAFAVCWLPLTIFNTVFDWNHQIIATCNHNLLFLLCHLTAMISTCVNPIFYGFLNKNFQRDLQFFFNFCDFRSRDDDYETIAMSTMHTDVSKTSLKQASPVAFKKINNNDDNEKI
Sequence of Nuclear receptor subfamily 5 group A member 2 (Homo sapiens) (O00482 whole entry, looked up): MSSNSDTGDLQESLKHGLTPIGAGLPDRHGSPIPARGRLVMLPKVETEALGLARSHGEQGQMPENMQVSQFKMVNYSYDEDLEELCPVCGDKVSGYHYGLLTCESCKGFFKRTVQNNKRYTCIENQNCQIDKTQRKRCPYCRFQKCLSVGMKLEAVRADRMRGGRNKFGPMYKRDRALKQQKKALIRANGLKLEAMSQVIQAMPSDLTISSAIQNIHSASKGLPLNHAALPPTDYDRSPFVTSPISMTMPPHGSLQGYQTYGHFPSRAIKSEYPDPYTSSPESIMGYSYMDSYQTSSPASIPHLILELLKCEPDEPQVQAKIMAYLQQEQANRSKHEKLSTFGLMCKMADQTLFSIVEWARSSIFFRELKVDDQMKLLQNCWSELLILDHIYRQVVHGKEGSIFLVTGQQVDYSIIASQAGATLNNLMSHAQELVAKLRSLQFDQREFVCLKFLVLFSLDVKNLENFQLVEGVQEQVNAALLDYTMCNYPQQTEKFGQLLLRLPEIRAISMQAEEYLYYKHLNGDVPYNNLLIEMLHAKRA
Sequence of Steroidogenic factor 1 (Homo sapiens) (Q13285 whole entry, looked up, the tested form may be a part): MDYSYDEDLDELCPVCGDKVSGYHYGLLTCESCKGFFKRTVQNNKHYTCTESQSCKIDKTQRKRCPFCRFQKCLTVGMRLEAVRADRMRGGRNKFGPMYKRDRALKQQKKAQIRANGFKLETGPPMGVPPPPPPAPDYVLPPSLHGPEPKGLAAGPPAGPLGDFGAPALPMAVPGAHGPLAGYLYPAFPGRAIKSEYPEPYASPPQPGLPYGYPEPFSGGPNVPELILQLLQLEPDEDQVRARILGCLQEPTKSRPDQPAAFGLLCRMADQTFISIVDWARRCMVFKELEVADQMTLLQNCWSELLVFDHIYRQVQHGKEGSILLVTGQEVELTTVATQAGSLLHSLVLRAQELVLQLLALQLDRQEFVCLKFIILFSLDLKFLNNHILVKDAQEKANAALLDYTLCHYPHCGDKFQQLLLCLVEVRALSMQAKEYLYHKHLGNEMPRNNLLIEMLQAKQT
Sequence of COUP transcription factor 2 (Homo sapiens) (P24468 whole entry, looked up): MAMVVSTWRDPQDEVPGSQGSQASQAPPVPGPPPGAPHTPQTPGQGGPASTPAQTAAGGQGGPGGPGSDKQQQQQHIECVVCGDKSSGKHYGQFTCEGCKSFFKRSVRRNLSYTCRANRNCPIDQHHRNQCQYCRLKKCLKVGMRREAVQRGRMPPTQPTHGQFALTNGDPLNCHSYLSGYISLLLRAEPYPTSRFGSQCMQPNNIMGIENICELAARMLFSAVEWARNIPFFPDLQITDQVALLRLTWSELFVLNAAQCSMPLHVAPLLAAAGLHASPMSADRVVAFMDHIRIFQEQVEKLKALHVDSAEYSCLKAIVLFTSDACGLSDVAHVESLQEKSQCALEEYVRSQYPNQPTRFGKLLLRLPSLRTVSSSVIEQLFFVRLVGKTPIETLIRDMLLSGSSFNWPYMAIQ
Sequence of Nuclear receptor coactivator 3 (Homo sapiens) (Q9Y6Q9 whole entry, looked up, the tested form may be a part): as the sequence (Q9Y6Q9 whole entry, looked up) above
Sequence of Bcl-2-like protein 1 (Homo sapiens) (Q07817 whole entry, looked up): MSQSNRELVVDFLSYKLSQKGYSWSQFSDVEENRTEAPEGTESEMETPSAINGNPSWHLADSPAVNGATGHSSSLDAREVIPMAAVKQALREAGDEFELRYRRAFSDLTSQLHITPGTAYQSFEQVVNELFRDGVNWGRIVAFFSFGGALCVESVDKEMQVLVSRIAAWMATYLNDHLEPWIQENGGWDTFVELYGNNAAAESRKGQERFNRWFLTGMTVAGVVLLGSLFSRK

Cc1ccc(OCC(=O)Nc2ccc(-c3nc4ncccc4o3)cc2)cc1
inactive: activation [1] 2.88% | activation [2] 8.01% | activation [3] 5.41%

Cn1c(-c2sc3cc(C(F)(F)F)cnc3c2-c2ccccc2)n[nH]c1=S
active: activation [1] 89.8% | activation [2] 67% | activation [3] 53.5%

CCOc1ccc(NC(=O)CSc2ncnc3c2sc2ccccc23)cc1
active: activation [1] 46% | activation [2] 29.5% | activation [3] 32.6%

CCc1c(-c2ccccc2)nc(N)c(C#N)c1-c1cccs1
inactive: activation [1] 11.1% | activation [2] 13.3% | activation [3] 8.84%

COC(=O)Cn1cc(C(=O)c2cccs2)c2ccccc21
inactive: activation [1] -2.1% | activation [2] 0.95% | activation [3] 0.74%

COc1ccc(/C(O)=C2/C(=O)C(=O)N(c3nc(C)c(C)s3)C2c2ccco2)cc1 (centres undefined)
inactive: activation [2] 17.5% | activation [3] 16.1%
active: activation [1] 21.9%

O=C(CC(O)(C(F)(F)F)C(F)(F)F)Nc1ccc(Cl)c(Cl)c1
active: inhibition [4] 37.4% | activation [10] 11.5% | inhibition [11] 16.9% | inhibition [12] 21.6% | inhibition [14] 58.7% | inhibition [15] 65.2% | inhibition [17] 74.2% | inhibition [18] 99.8% | inhibition [19] 89.7% | inhibition [20] 74.3% | inhibition [21] 102% | inhibition [22] 90.4% | inhibition [23] 88.5% | inhibition [24] 16.8% | inhibition [25] 20.4% | inhibition [26] 22.1% | inhibition [27] 20.4% | inhibition [28] 62.1%
inactive: activation [5] 17% | inhibition [6] 8.72% | activation [7] -22.8% | activation [8] -13.7% | inhibition [9] -7.55% | inhibition [13] 16.9% | inhibition [16] 46.4%

CSc1c(SCc2ccccc2)cnn(Cc2ccccc2)c1=O
inactive: inhibition [29] 0.05% | inhibition [30] -5.91% | inhibition [31] -3.67%
active: activation [1] 34.4% | activation [2] 28.5% | activation [3] 25.9%
